According to PubChem BioAssay (NCI):
Where “and” joins values, the source holds several entries; their conditions need not be identical. Equal entries are not always repeated. Compounds without any hit were thinned out: in the full panel of roughly 83,000, 20% have a hit.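 Note: values are percent growth. 100 is the growth of untreated cells, values between 100 and 0 indicate rising inhibition; between -100 and 0 indicates cell death.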 Calls of active or inactive are those of the source. Rule for the calls: active = growth percent below 10; inactive = the rest.

Tested on: MDA-MB-231 breast
Assay: NCI-60 one-dose screen, 48 h (100 = growth as untreated, 0 = no growth, -100 = all killed)
Settings: 10 µM unless noted

SMILES | growth
CN(Cc1ccccc1)c1nc(Cl)c(C2CC(c3ccc(F)cc3)=NN2C=O)s1 (stereo unspecified) | 97% (inactive)
CCOC(=O)c1ccc(Nc2ncnc3c2cnn3-c2cccc(F)c2)cc1 | 93.3% (inactive)
Cc1ccc2nc3ccccc3c(NCc3ccc(Cl)cc3)c2c1 | 37.7% (inactive)
O=S(=O)(Nc1cc(Sc2cccc3cccnc23)c(O)c2ccccc12)c1ccc(F)cc1 | 19.6% (inactive)
CCCCC1COc2cccc3c2N1C=C/C3=C\C(=O)N(C)c1cccc(Cl)c1 (stereo unspecified) | 103% (inactive)
Cc1ccc(-c2nc3nc(-c4ccc(Cl)cc4)nc(N4CCCNCC4)c3o2)cc1 | -75.7% (active)
COc1cc(NS(=O)(=O)C(C)C)cc(-c2cc(-c3ccc(N4CCNCC4)cc3)cnc2N)c1 | 89.8% (inactive)
COCCn1cc(-c2csc(-c3cn(C)c4ccc(F)cc34)n2)c2cccnc21 | 51.5% (inactive)
COc1ccc(NC(=O)Nc2ccccc2CNc2nc(Nc3ccc(OCCN4CCCC4)cc3)ncc2Cl)cc1 | -59.1% (active)
COc1cc(CNC(=O)CCCC/C=C/C(C)C)ccc1O | 85.1% (inactive) and 83.3% (inactive)
CC(Sc1ccccc1)C(=O)O (stereo unspecified) | 93.2% (inactive)
Cc1ccc(-c2nc3nc(-c4ccccc4)nc(N4CCCNCC4)c3o2)cc1 | -86.9% (active)
CCCCn1c(C(=O)c2c[nH]c3ccccc23)n[nH]c1=S | 96.4% (inactive)
O=C1C(=C(O)c2ccccc2)C(=O)c2ccccc21 | 107% (inactive)
COc1ccc(-c2c[nH]c(C(=O)O)c2-c2cc(OC)c(OC)c(OC)c2)cc1 | 57.7% (inactive)
O=C(Nc1ccc2ccccc2c1)c1cc2ccccc2cc1O | 104% (inactive)
N=C(N)SCc1c2ccccc2c(CSC(=N)N)c2ccccc12 | 103% (inactive)
NNCCc1ccccc1 | 93.4% (inactive) and 83.5% (inactive)
Brc1ccc(/C=C(/C2=NCCN2)n2ccc3ccccc32)cc1 | 58.9% (inactive)

SMILES | growth
C=C(c1ccc(C(=O)O)cc1)c1cc2c(cc1C)C(C)(C)CCC2(C)C | 69.6% (inactive) and 68.2% (inactive)
N=C(N)c1ccc(-c2ccc(-c3ccc(Cl)c(Cl)c3)s2)cc1 | -20.2% (active)
C=C(CN1CC=CCC1)[C@@H]1CC[C@]2(COC(C)=O)CC[C@]3(C)[C@H](CC[C@@H]4[C@@]5(C)CC[C@H](O)C(C)(C)[C@@H]5CC[C@]43C)[C@@H]12 | 112% (inactive)
O=[N+]([O-])c1cc(C(F)(F)F)ccc1Sc1ccc(C(F)(F)F)cc1[N+](=O)[O-] | 72.4% (inactive)
CCn1cc(C(=O)NN=C2CCCC2)c(=O)c2ccc(C)nc21 | 93.3% (inactive)
O=C(Nc1ccc(Cl)c(Cl)c1)Nc1ccc(Cl)c(Cl)c1 | -91.1% (active) and 24.1% (inactive)
Cn1c(=O)c2c(nc(Nc3cc(=O)[nH]c(=O)[nH]3)n2Cc2ccccc2)n(C)c1=O | 99.7% (inactive)
CCOC(=O)c1c(-c2ccc(OC)cc2)c(C#N)c2c(C#N)c(N)nn2c1N | 28.4% (inactive)
COc1cc(/C=N/NC(=O)CCN2c3ccccc3Sc3ccccc32)cc(OC)c1OC | 68.5% (inactive)
O/N=C(/c1ccccc1)c1ccc2c3c(cccc13)CC2 | 82.7% (inactive) and 82.1% (inactive)
COc1cc(-c2nc3occn3c2-c2ccnc(NCCCNS(=O)(=O)c3ccc(O)cc3)n2)ccc1F | 67.1% (inactive)
CN(C)c1ccc2nc3ccc(=O)cc-3sc2c1 | 30.4% (inactive) and 43% (inactive)
ON=C1CCCCCCCC1 | 107% (inactive) and 123% (inactive)
[Cu+].[NH-][C@H]1C[N-]C(=O)[C@H]([C@H]2CCN=C(N)N2)[N-]C(=O)/C(=C\NC(N)=O)[N-]C(=O)[C@H](CNC(=O)C[C@@H](N)CCCN)[N-]C(=O)[C@H](CO)[N-]C1=O | 101% (inactive)
CC(C)=CCc1cc(O)c(O)c2oc3cc(O)cc(O)c3c(=O)c12 | 55.5% (inactive)
Cc1ccc(S(=O)(=O)OC[C@@]2(C)CC[C@]3(C)CC[C@]4(C)C(=CC[C@@H]5[C@@]6(C)CCCNC(C)(C)[C@@H]6CC[C@]54C)[C@@H]3C2)cc1 | -85.7% (active)
COc1cc(C=O)ccc1Oc1ccc([N+](=O)[O-])cc1[N+](=O)[O-] | 104% (inactive)
COc1cc2ncnc(Nc3ccc(F)c(Cl)c3)c2cc1OCC(=O)N1CCCCC1 | 105% (inactive)
CCN1C(=S)N(CC)C2C1NC(=S)N2/N=C/C=C/c1ccccc1 (stereo unspecified) | 52.7% (inactive)

Tested on: RXF 393 renal
Assay: as above
Settings: 10 µM unless noted

SMILES | growth
CN(Cc1ccccc1)c1nc(Cl)c(C2CC(c3ccc(F)cc3)=NN2C=O)s1 (stereo unspecified) | 92.9% (inactive)
CCOC(=O)c1ccc(Nc2ncnc3c2cnn3-c2cccc(F)c2)cc1 | 105% (inactive)
Cc1ccc2nc3ccccc3c(NCc3ccc(Cl)cc3)c2c1 | 29% (inactive)
O=S(=O)(Nc1cc(Sc2cccc3cccnc23)c(O)c2ccccc12)c1ccc(F)cc1 | -5.08% (active)
CCCCC1COc2cccc3c2N1C=C/C3=C\C(=O)N(C)c1cccc(Cl)c1 (stereo unspecified) | 108% (inactive)
Cc1ccc(-c2nc3nc(-c4ccc(Cl)cc4)nc(N4CCCNCC4)c3o2)cc1 | 80.2% (inactive)
COc1cc(NS(=O)(=O)C(C)C)cc(-c2cc(-c3ccc(N4CCNCC4)cc3)cnc2N)c1 | 41% (inactive)
COCCn1cc(-c2csc(-c3cn(C)c4ccc(F)cc34)n2)c2cccnc21 | 72.3% (inactive)
COc1ccc(NC(=O)Nc2ccccc2CNc2nc(Nc3ccc(OCCN4CCCC4)cc3)ncc2Cl)cc1 | -75.6% (active)
COc1cc(CNC(=O)CCCC/C=C/C(C)C)ccc1O | -46.1% (active) and 98.6% (inactive)
CC(Sc1ccccc1)C(=O)O (stereo unspecified) | 94.2% (inactive)
Cc1ccc(-c2nc3nc(-c4ccccc4)nc(N4CCCNCC4)c3o2)cc1 | -73.2% (active)
CCCCn1c(C(=O)c2c[nH]c3ccccc23)n[nH]c1=S | 107% (inactive)
O=C1C(=C(O)c2ccccc2)C(=O)c2ccccc21 | 135% (inactive)
COc1ccc(-c2c[nH]c(C(=O)O)c2-c2cc(OC)c(OC)c(OC)c2)cc1 | -3.91% (active)
O=C(Nc1ccc2ccccc2c1)c1cc2ccccc2cc1O | 115% (inactive)
N=C(N)SCc1c2ccccc2c(CSC(=N)N)c2ccccc12 | 99.7% (inactive)
NNCCc1ccccc1 | 122% (inactive) and 80.3% (inactive)
Brc1ccc(/C=C(/C2=NCCN2)n2ccc3ccccc32)cc1 | 50.6% (inactive)

SMILES | growth
C=C(c1ccc(C(=O)O)cc1)c1cc2c(cc1C)C(C)(C)CCC2(C)C | 94.9% (inactive) and 105% (inactive)
N=C(N)c1ccc(-c2ccc(-c3ccc(Cl)c(Cl)c3)s2)cc1 | 77.9% (inactive)
C=C(CN1CC=CCC1)[C@@H]1CC[C@]2(COC(C)=O)CC[C@]3(C)[C@H](CC[C@@H]4[C@@]5(C)CC[C@H](O)C(C)(C)[C@@H]5CC[C@]43C)[C@@H]12 | 109% (inactive)
O=[N+]([O-])c1cc(C(F)(F)F)ccc1Sc1ccc(C(F)(F)F)cc1[N+](=O)[O-] | 93.1% (inactive)
CCn1cc(C(=O)NN=C2CCCC2)c(=O)c2ccc(C)nc21 | 103% (inactive)
O=C(Nc1ccc(Cl)c(Cl)c1)Nc1ccc(Cl)c(Cl)c1 | -88.2% (active) and 58.8% (inactive)
Cn1c(=O)c2c(nc(Nc3cc(=O)[nH]c(=O)[nH]3)n2Cc2ccccc2)n(C)c1=O | 81.7% (inactive)
CCOC(=O)c1c(-c2ccc(OC)cc2)c(C#N)c2c(C#N)c(N)nn2c1N | 59.7% (inactive)
COc1cc(/C=N/NC(=O)CCN2c3ccccc3Sc3ccccc32)cc(OC)c1OC | 85.8% (inactive)
O/N=C(/c1ccccc1)c1ccc2c3c(cccc13)CC2 | 81.9% (inactive) and 64.7% (inactive)
COc1cc(-c2nc3occn3c2-c2ccnc(NCCCNS(=O)(=O)c3ccc(O)cc3)n2)ccc1F | 105% (inactive)
CN(C)c1ccc2nc3ccc(=O)cc-3sc2c1 | 52.2% (inactive) and 82% (inactive)
ON=C1CCCCCCCC1 | 112% (inactive)
[Cu+].[NH-][C@H]1C[N-]C(=O)[C@H]([C@H]2CCN=C(N)N2)[N-]C(=O)/C(=C\NC(N)=O)[N-]C(=O)[C@H](CNC(=O)C[C@@H](N)CCCN)[N-]C(=O)[C@H](CO)[N-]C1=O | 105% (inactive)
CC(C)=CCc1cc(O)c(O)c2oc3cc(O)cc(O)c3c(=O)c12 | 84.6% (inactive)
Cc1ccc(S(=O)(=O)OC[C@@]2(C)CC[C@]3(C)CC[C@]4(C)C(=CC[C@@H]5[C@@]6(C)CCCNC(C)(C)[C@@H]6CC[C@]54C)[C@@H]3C2)cc1 | -85.9% (active)
COc1cc(C=O)ccc1Oc1ccc([N+](=O)[O-])cc1[N+](=O)[O-] | 111% (inactive)
COc1cc2ncnc(Nc3ccc(F)c(Cl)c3)c2cc1OCC(=O)N1CCCCC1 | 84.8% (inactive)
CCN1C(=S)N(CC)C2C1NC(=S)N2/N=C/C=C/c1ccccc1 (stereo unspecified) | 2.31% (active)
